Screens (PubChem BioAssay)
D1 agonist = agonists of human D1 dopamine receptor | actives 1% (n = 360,000) | AID 504660 | HEK293 T-REx D1 cells, calcium flux, agonist mode | activation, % at 2 µM | P21728; in the data active means activation above about 30%; further: 0% is about no effect
Target sequence (P21728 whole entry, looked up): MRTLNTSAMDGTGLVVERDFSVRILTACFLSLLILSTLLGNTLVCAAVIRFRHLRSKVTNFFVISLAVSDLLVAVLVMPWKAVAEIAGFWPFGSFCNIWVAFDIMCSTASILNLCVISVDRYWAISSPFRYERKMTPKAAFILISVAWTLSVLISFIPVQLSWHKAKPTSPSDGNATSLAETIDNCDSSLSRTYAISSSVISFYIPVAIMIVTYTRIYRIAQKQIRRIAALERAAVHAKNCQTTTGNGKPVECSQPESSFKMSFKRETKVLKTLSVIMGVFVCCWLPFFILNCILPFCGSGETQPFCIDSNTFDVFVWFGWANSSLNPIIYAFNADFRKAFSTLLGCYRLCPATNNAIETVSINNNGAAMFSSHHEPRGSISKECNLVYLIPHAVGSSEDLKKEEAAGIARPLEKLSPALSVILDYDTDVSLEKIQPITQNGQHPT
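Tetracycline-induced HEK293 TREx D1 cells, force-coupled to calcium signalling, were dye-loaded with a no-wash calcium kit. Compound was pin-added after a 10 s baseline. Fluorescence was read kinetically at 1 cycle/s for 180 s, with calcium rises flagged as agonism.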
D1 antag = human D1 dopamine receptor antagonism. P21728. HEK293 TREx D1 cells, calcium flux, dopamine EC80; stronger effect = lower value. activity change, negative = inhibition, % at 10 µM. actives 3.2% (n = 360,000). AID 504652; in the data active means activity change below about -30%; further: on the % scale 0 is the no-effect control and ±100 the full control effect
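Tetracycline-induced HEK293 T-REx cells with force-coupled D1 receptor were loaded with a no-wash calcium dye. Compound was added after a 10 s baseline and read kinetically for 180 s; EC80 dopamine was then added and calcium flux followed another 180 s.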
D3 antag = D3 dopamine receptor (human) antagonism; D3R cells, DiscoveRx beta-arrestin luminescence, antagonist mode; stronger effect = lower value; actives 2.5% (n = 360,000); max response, negative = inhibition, %; AID 652054; in the data active means max response below about -50%; inconclusive means no clear call, values can overlap the other calls; further: on the % scale 0 is the no-effect control and ±100 the full control effect
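Cells expressing the human receptor were seeded at 1500 cells/well, incubated overnight at 37 degrees C in 5% CO2, then exposed to library compounds with dopamine controls for 90 minutes at 37 degrees C before luminescent detection.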
D1 PAM = human D1 dopamine receptor positive modulation; actives 0.036% (n = 360,000); HEK293 TREx D1 cells, calcium flux, dopamine EC20 potentiation; P21728; AID 504651; potentiation, % at 10 µM; in the data active means potentiation above about 30%; further: 0% is about no effect
DRD3 agonist = D3 dopamine receptor (human) agonism; AID 652048; actives 0.58% (n = 410,000); D3R DiscoveRx beta-arrestin cells, luminescence, 90 min; P35462; max activation, %; in the data active means max activation above about 30%; further: 0% is about no effect
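Agonist mode: compounds and dopamine controls were applied to plated cells for 90 min at 37 degrees C after an overnight attachment at 1500 cells/well. Luminescent read-out followed 30 - 60 minutes at room temperature with DiscoveRx detection reagent.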
Numbers without * were called inactive; u = inconclusive; x = not tested or not shown; ! = not active in a repeat. In the library only some 6.1% were active in any assay of this set; here they are far more common.

SMILES | D1 agonist | D1 antag | D3 antag | D1 PAM | DRD3 agonist
Cc1ccc(NC(=O)c2oc3ccccc3c2NC(=O)C23CC4CC(CC(C4)C2)C3)cc1 | 4 | -7 | x | -2 | 5
CCOc1ccc(-n2c(SCC(=O)N3CCc4ccccc43)nc3c([nH]c4ccccc43)c2=O)cc1 | 0 | 15 | x | 1 | -5
NC(c1ccc(F)c(F)c1)c1nc(-c2cncnc2)cs1 (stereo unspecified) | x | x | 0 | x | 1
C=CCn1c(=O)/c(=C/c2ccc(Cl)cc2)s/c1=C(/C#N)c1nnc2n1CCCCC2 | 2 | -4 | -14 | -7 | -3
CCCCN(C)C(=O)CN1C(=O)c2cccnc2Oc2ccc(Cl)cc21 | -1 | -1 | x | -1 | 7
CN(CCCOc1ccccc1F)Cc1ccccc1 | 4 | -13 | -85* | -11 | -31
O=C(c1ccc2c(c1)OCO2)C1CCCN(Cc2cc(F)ccc2-n2cccn2)C1 (stereo unspecified) | 1 | -36* | -13 | -10 | -8
Cc1[nH]c2ccccc2c1C1(O)C(=O)N(Cc2ccccc2)c2ccc(Cl)cc21 (stereo unspecified) | 0 | 15 | x | -1 | 2
Cc1ccc(-n2[nH]c(C)c(/C=N/Nc3ccc([N+](=O)[O-])cc3[N+](=O)[O-])c2=O)cc1 | 6 | -7 | -56* | -10 | -21
CCn1c(=O)c(C(=O)NCCN2CCCCC2)c(O)c2ccccc21 | 5 | 0 | -93* | 3 | -12
CCOc1ccccc1NC(=O)c1nn(-c2ccc(C)cc2)c(=O)n(C)c1=O | 0 | -20 | x | -3 | -3
Cc1ccc(OCC(=O)Nc2c(C)nn(-c3ccccc3)c2C)c(Br)c1 | 15 | -37* | 2 | -4 | 14
CCOP(=O)(c1ccccc1)c1nc(-c2ccc(F)cc2)oc1N1CCCCC1 (stereo unspecified) | 33* | 4 | 30 | -4 | 0
Cc1ccccc1NC(=O)Cn1nc(-c2ccc(F)cc2)c2cnc3ccccc3c21 | 3 | -37* | x | -6 | 1
CCOc1ccccc1NC(=O)Cn1c(=O)n(Cc2ccccc2)c(=O)c2cccnc21 | -1 | -4 | x | -4 | -7
Oc1c(C=NCc2ccncc2)sc2ccccc12 | 4 | -8 | -100* | 0 | 5
O=c1oc2c(-c3ccc([N+](=O)[O-])cc3)cc(O)cc2s1 | 11 | -6 | -56* | -2 | -5
COc1cc2cc(CNc3ccccc3)c(=O)n(CC(=O)Nc3ccccc3)c2cc1OC | 37* | 7 | x | 2 | 2
Cc1ccc(NC(=O)COC(=O)c2cccc3c2C(=O)c2ccccc2C3=O)c(C)c1 | 4 | 10 | 53 | -8 | 22
CCOC(=O)c1c[nH]n(-c2ccccc2)c1=O | 1 | -15 | 3 | -5 | 2
CC(C(=O)OCC(=O)Nc1ccc2c(c1)OCO2)N1C(=O)c2ccccc2C1=O (stereo unspecified) | 22 | -4 | 40 | -6 | 11
COC(=O)CSC1=C(C#N)C(=O)NC(c2ccccc2)S1 (stereo unspecified) | 4 | 7 | -74* | -3 | -2
COc1cc(/C=C2\SC(=S)N(NS(=O)(=O)c3ccc(C)cc3)C2=O)ccc1O | 82* | -9 | u | 4 | 1
CCN(CC)c1ccc(/C=C/c2cc(-c3ccccc3)c3ccccc3n2)cc1 | 325* | -57* | 5 | 17 | 5
CCn1cc(C(=O)NCCc2ccc(C)cc2)c(=O)c2cc(S(=O)(=O)N3CCc4ccccc4C3)ccc21 | -1 | -7 | x | 3 | -11
COc1ccc(CNC(=O)C/C(C)=N/NC(=O)c2cnccn2)cc1 | 35* | 8 | 10 | 9 | 3
CCCCCCCCn1ccc(=N)cc1 | 1 | 15 | 13 | -4 | 11
Fc1ccccc1Nc1c2c(nc3ccccc13)CCC2 | 3 | -34* | x | -5 | 6
O=C(NCc1ccco1)c1cc([N+](=O)[O-])cc([N+](=O)[O-])c1 | 0 | 5 | 10 | 1 | 1
CC(=O)N1CCN(S(=O)(=O)c2cccc(C(=O)Nc3cc(C(F)(F)F)ccc3N3CCOCC3)c2)CC1 | 0 | -31* | 18 | -10 | 2
